According to PubChem BioAssay (NCI):
Compounds without any hit were thinned out: in the full panel of roughly 83,000, 20% have a hit.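 In brief: 96-well plates, 48 h treatment, single concentration, percent growth endpoint.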 Values without a mark were called inactive. The source made the active and inactive calls.

system: SW-620 colon; assay: NCI-60 one-dose screen, 48 h (100 = growth as untreated, 0 = no growth, -100 = all killed); settings: 10 µM unless noted
Procedure: Growth inhibition of the SW-620 human tumor cell line is measured as a screen for anti-cancer activity. Cells are grown in 96 well plates and exposed to the test compound for 48 hours. Compounds are tested at a single concentration, which is 10^-5 M for most compounds. The reported endpoint is percent growth (GI% or GIPRCNT), where numbers from 0 - 100% represent growth inhibition, and numbers from -100% - 0 represent cell death. For example, a value of 40 represents 60% growth inhibition. A value of 0 means no net growth occurred over the course of the experiment. A value of -40 indicates 40% of cells at the beginning of the experiment died by the end of the experiment. A value of -100 means all cells are dead at the end of the experiment.
NCI-60 Human Tumor Cell Lines Screen was performed using the standard one-dose NCI protocol, which is described in more detail at https://dtp.cancer.gov/discovery_development/nci-60/default.htm.
Compounds with GIPRCNT values below 10 were considered active. Activity score was based on GIPRCNT using the following formula: […]
Score is 0 for GIPRCNT values of 100 or above, 50 for GIPRCNT values of 0, and 100 for GIPRCNT values of -100.

Q: `C#Cc1cccc(Nc2ncnc3cc(OC)c(OCCCCCCC(=O)NO)cc23)c1` was tested. Which growth did it give?
A: -22.6% (active)

Q: How did the growth turn out when `N#Cc1c(-c2ccc(C(F)(F)F)cc2)cc(NCC2CCS(=O)(=O)CC2)n2c1nc1ccccc12` was run?
A: 93.3%

Q: For `Cc1ncc(-c2ccnc(Nc3ccc(S(C)(=O)=O)cc3)n2)n1C(C)C`, which growth is on record?
A: 0.356% (active)

Q: For `C=C1CC[C@@H]2[C@](C)(COC(C)=O)[C@H](OC(C)=O)CC[C@@]2(C)[C@@H]1C/C=C1/C(=O)OC[C@H]1OC(C)=O`, which growth is on record?
A: -21.9% (active)

Q: `Cc1cnc(NC(=O)Nc2cc(Br)c(C)cc2OC[C@@H]2CNCCO2)cn1` was tested. Which growth did it give?
A: 20.8%

Q: For `COc1cc(Nc2ncc3c(n2)-c2ccc(Cl)cc2C(c2c(F)cccc2OC)=NC3)ccc1C(=O)O`, which growth is on record?
A: 54.7%

Q: `Cc1ccc(N=C2CSc3nnc(-c4csc5c4CCCC5)n3N2)cc1` was tested. Which growth did it give?
A: 29.9%

Q: Which growth does the source give for `CC[C@@H]1C(=O)N(C)c2cnc(Nc3ccc(C(=O)NC4CCN(C)CC4)cc3OC)nc2N1C1CCCC1` here?
A: 12.3%

Q: Which growth does the source give for `CC(=O)c1c(C)c2cnc(Nc3ccc(N4CCNCC4)cn3)nc2n(C2CCCC2)c1=O` here?
A: 27.3%

Q: With `COc1cc(Nc2ncc(F)c(Nc3ccc4c(n3)NC(=O)C(C)(C)O4)n2)cc(OC)c1OC` as the compound, how does the growth read?
A: 59.5%

Q: `CO[C@@H](C)Cn1c(=O)n(C)c2cnc3ccc(-c4cncc(C(C)(C)O)c4)cc3c21` was tested. Which growth did it give?
A: 9.31% (active)

Q: For `CCCCCCCC12Cc3ccccc3C1=Nc1c(c3ccccc3n1C)C2=O` (stereo not given), which growth is on record?
A: 97%

Q: `Cc1cc(Nc2cc(N3CCN(C)CC3)nc(/C=C/c3ccccc3)n2)n[nH]1` was tested. Which growth did it give?
A: 0.289% (active)

Q: For `COc1cccc2cc(-c3nc(C4CCC(C(=O)O)CC4)n4ncnc(N)c34)[nH]c12` (stereo not given), which growth is on record?
A: 14.4%

Q: For `COc1ccc(/C(C)=C(\c2ccc(Cl)cc2)c2ccc(OCCN3CCCCCC3)cc2)cc1`, which growth is on record?
A: 45%

Q: With `Cc1cccc(Cl)c1NC(=O)c1cnc(Nc2cc(N3CCOCC3)cc(S(C)(=O)=O)c2)s1` as the compound, how does the growth read?
A: 113%

Q: How did the growth turn out when `CCOC(=O)C1=C(C)NC(=O)NC1c1cc(=O)oc2ccc(C)cc12` (stereo not given) was run?
A: 108%

Q: Which growth does the source give for `C[C@@H]1COCCN1c1cc(C2([S@](C)(=N)=O)CC2)nc(-c2ccnc3[nH]ccc23)n1` here?
A: 43.7%

Q: With `Cc1ccc(Nc2nccc(N(C)c3ccc4c(C)n(C)nc4c3)n2)cc1S(N)(=O)=O` as the compound, how does the growth read?
A: 19.3%

Q: Which growth does the source give for `NC(=O)c1c(OCc2c(F)cc(Br)cc2F)nsc1NC(=O)NCCCCN1CCCC1` here?
A: -60.5% (active)

Q: For `COc1cc2c3c(c1)nc(C)n3CCC2`, which growth is on record?
A: 107%

Q: For `O=[N+]([O-])c1cc(Br)cc2c1[nH]c1ccc(Br)cc12`, which growth is on record?
A: 67%

Q: Which growth does the source give for `N[C@@H]1CCCN(c2c(/C=C3\SC(=O)NC3=O)cccc2-c2ccccc2)C1` here?
A: 60.3%

Q: For `CCN(CC)CCCC(C)Nc1cc(-c2ccc(C(F)(F)F)cc2)c(C#N)c2nc3ccccc3n12` (stereo not given), which growth is on record?
A: 12.2%

Q: With `CC(=O)C(C(C)=O)C(c1ccccc1)C(C(C)=O)C(C)=O` as the compound, how does the growth read?
A: 110%

Q: How did the growth turn out when `CC1(/C=N/NC(N)=S)NC(=O)NC1=O` (stereo not given) was run?
A: 106%

Q: How did the growth turn out when `COc1ccc2c(CCC(c3ccccc3)c3ccccc3)c3[n+](cc2c1OC)CCc1cc2c(cc1-3)OCO2` was run?
A: 11.5%

Q: Which growth does the source give for `CCN1CCN(Cc2ccc(Cc3ncc(F)c(-c4cc(F)c5nc(C)n(C(C)C)c5c4)n3)nc2)CC1` here?
A: -5.5% (active)

Q: Which growth does the source give for `CC(=O)OC(C(=O)c1ccccc1)c1ccccc1` (stereo not given) here?
A: 99.3%

Q: For `COc1cc2c(cc1OCCCCCN1CCN(c3ncnc4ccccc34)CC1)N=CC1CCCN1C2=O` (stereo not given), which growth is on record?
A: -1.54% (active)

Q: With `O=C(COc1ccc(/C=C2\Cc3ccc(Cl)cc3C2=O)cc1)Nc1nccs1` as the compound, how does the growth read?
A: 106%

Q: `CCN1CCN(c2nc(C)cc(N(CCCNc3ccnc4cc(Cl)ccc34)Cc3ccc4c(c3)OCO4)n2)CC1` was tested. Which growth did it give?
A: -32.3% (active)

Q: Which growth does the source give for `CN1CCN(CCOc2cc(OC3CCOCC3)c3c(Nc4c(Cl)ccc5c4OCO5)ncnc3c2)CC1` here?
A: 110%

Q: For `CC[n+]1c(/C=C/C=C2\N(C)c3ccccc3C2(C)C)sc2ccccc21`, which growth is on record?
A: 17%

Q: For `COc1cc(Nc2ncc(F)c(Nc3ccc4c(n3)N(COP(=O)(O)O)C(=O)C(C)(C)O4)n2)cc(OC)c1OC`, which growth is on record?
A: 38.2%

Q: How did the growth turn out when `COc1ccc(C2OC(c3cc(-c4cc5ccccc5o4)nn3-c3ccccc3)=NN2C(C)=O)cc1` (stereo not given) was run?
A: 107%

Q: How did the growth turn out when `COc1cc(CCc2cc(NC(=O)c3ccc(N4C[C@@H](C)N[C@@H](C)C4)cc3)n[nH]2)cc(OC)c1` was run?
A: 28.7%

Q: How did the growth turn out when `Cn1ccnc1C(=O)/C=C/c1ccc(CC(=O)Nc2ccc(Br)cc2)cc1` was run?
A: 4.81% (active)

Q: How did the growth turn out when `COc1cc2c(cc1OCCCN1Cc3ccc(OCCCCC(=O)N4CCC(CCN5CCCC5)CC4)cc3C1)N=C(N)C21CCCC1` was run?
A: 66.4%

Q: Which growth does the source give for `CC(=O)NCC(=O)N1[C@@H]2CC[C@H]1c1ccc(Nc3ncc(C(F)(F)F)c(NC4CCC4)n3)cc12` here?
A: 16.3% [2.5 µM]
